Assay results as given in PubChem BioAssay AID2015 (National Center for Advancing Translational Sciences (NCATS), 2009).
The other results are listed elsewhere or left out. Records with an inconclusive call do not appear. Values without a mark were called inactive. Active and inactive are the calls of the source. The call rests on the fitted dose curve; in most records, active means well fitted inhibition curve with a large enough effect; inconclusive means small, poorly fitted or top-dose-only effect; inactive means flat fitted curve, though single readings scatter.

The molecules below were run against Galactokinase (Homo sapiens) (UniProt P51570) (assay: Confirmation Assay for Inhibitors of Human Galactokinase (GALK)). Conditions: purified GALK, Kinase-Glo ATP depletion luminescence; series mostly up to 115 µM; activity, negative = inhibition: at the top concentration.
Description: NIH Molecular Libraries Probe Production Centers Network [MLPCN] NIH Chemical Genomics Center [NCGC] MLPCN Grant: R03 MH085689-01 Assay Submitter (PI): Kent Lai (University of Utah School of Medicine, 50 N Mario Capecchi Drive, Salt Lake City, UT 84132) NCGC Assay Overview Inherited deficiency of galactose-1-phosphate uridyltransferase (GALT) can result in a potentially lethal disorder called Classic Galactosemia (OMIM 230400). Several lines of evidence indicate that an elevated level of galactose-1-phosphate (gal-1-p), the product of galactokinase (GALK), is a major, if not sole, pathogenic mechanism in patients with classic galactosemia. Therefore, finding inhibitors of GALK is a potential novel therapy for this inherent metabolic disease and is the long term goal of this project. Active compounds observed in the qHTS GALK assay (AID: 1868) were cherry picked and re-screened for validation. GALK (provided by Kent Lai) was assayed using ATP and D-(+)-Galactose (Sigma-Aldrich cat# G0750) as substrates. Promega Kinase-Glo Plus (cat# V3774) technology was used to detect the residual ATP following kinetic reaction. Briefly, the Kinase-Glo Plus contains Ultra-Glo [1] luciferase and D-luciferin which generates a bioluminescence signal from the remaining ATP. Kinase reactions with and without GALK were used as negative and positive controls together with Protein Tyrosine Phosphatase CD45 inhibitor (EMD Bioscience cat# 540215) which is shown to inhibit GALK activity.
NCGC Assay Protocol Summary: Three uL/well of ATP-buffer solution (35 uM ATP, 20mM HEPES pH8.0, 5 mM MgCl2, 60 mM NaCl, 1 mM DTT, 0.01% BSA final concentration) was dispensed into 1536-well, assay plates (Greiner, solid white medium-binding plates) with Aurora Discovery BioRAPTR Flying Reagent Dispenser (FRD; Beckton-Dickenson). Compound and control solution (23 nL) was transferred to the assay plate using the Kalypsys 1536-pin tool apparatus. One uL/well GALK-galactose solution (5 nM GALK, 100 uM galactose, 20 mM HEPES pH8.0, 5 mM MgCl2, 60 mM NaCl, 1 mM DTT, 0.01% BSA final concentration) was then added using the FRD yielding a total kinase reaction volume of 4 uL/ well. After 1 hour of room temperature incubation, 4 uL Kinase-Glo Plus reagent was added for a final assay volume of 8 uL/well. Luminescence was detected with the ViewLux plate reader (Perkin Elmer, Waltham, MA) after 2 min incubation using a 1 sec exposure time and 2x binning.

Galactokinase (Homo sapiens), sequence (P51570 whole entry, looked up): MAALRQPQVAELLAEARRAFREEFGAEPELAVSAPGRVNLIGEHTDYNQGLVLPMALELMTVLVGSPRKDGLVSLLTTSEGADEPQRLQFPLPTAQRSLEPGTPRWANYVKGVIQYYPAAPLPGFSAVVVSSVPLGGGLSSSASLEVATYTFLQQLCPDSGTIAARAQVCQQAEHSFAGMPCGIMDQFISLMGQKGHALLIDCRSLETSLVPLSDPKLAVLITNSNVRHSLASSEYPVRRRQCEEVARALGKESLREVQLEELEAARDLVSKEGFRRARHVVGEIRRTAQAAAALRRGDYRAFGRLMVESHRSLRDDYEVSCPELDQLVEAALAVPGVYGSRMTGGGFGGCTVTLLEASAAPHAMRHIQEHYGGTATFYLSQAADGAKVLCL

Row | Structure (SMILES) | Potency | activity, negative = inhibition [%]
1 | Oc1c(Cl)cc(Cl)c(Cl)c1Cc1c(O)c(Cl)cc(Cl)c1Cl | 21.1 µM (active) | 
2 | N#C/C(=C(/O)Cc1cccc2ccccc12)c1nc2ccccc2s1 | 33.5 µM (active) | 
3 | COc1cccc2cc(-c3cc(=O)oc4cc(C)c(O)cc34)oc12 |  | -8.9
4 | CCS(=O)(=O)C1=NSC2=NC(=O)/C(=C\c3ccc(OS(=O)(=O)c4ccccc4)cc3)C(=N)N21 | 26.6 µM (active) | 
5 | CCOC(=O)c1c(C)[nH]c2c1-c1ccccc1C(=O)C2=O | 1.68 µM (active) | 
6 | N#Cc1c(N2CCCCC2)nc(N)c2c(N)nc(SCC(=O)O)cc12 | 21.1 µM (active) | 
